Results: ChEMBL document CHEMBL1157539, “Thousands of chemical starting points for antimalarial lead identification” (Nature, 2010)

Legend:
Type in all cases: functional
[1] = tested on: Plasmodium falciparum; test: GSK_TCMDC: Inhibition of Plasmodium falciparum 3D7 in whole red blood cells, using parasite LDH activity as an index of growth. Test compounds present at 2uM
[2] = tested on: Plasmodium falciparum; test: GSK_TCMDC: Inhibition of Plasmodium falciparum Dd2 in whole red blood cells, using parasite LDH activity as an index of growth. Test compounds present at 2uM
[3] = tested on: HepG2; test: GSK_TCMDC: Percent inhibition of human HepG2 cell line. Test compounds present at 10uM.

| Compound | Inhibition [1] [%] | Inhibition [2] [%] | Inhibition [3] [%] |
| --- | --- | --- | --- |
| O=C(NCC1CCN(Cc2cccc(F)c2)C1)c1cc(-c2cccc(C(F)(F)F)c2)cs1.O=C(O)C(F)(F)F (configuration not stated) | 96 | 10 | 31 |
| CS(=O)(=O)c1cccc(-c2cnc(N)c3cc(-c4cccc(F)c4)ccc23)c1 | 97 | 13 | 45 |
| O=C(NCCCCCN1CCC(c2c[nH]c3ccccc23)CC1)Nc1ccc(I)c(Cl)c1 | 99 | 5 | 88 |
| Cc1cccc2nc(-c3cccc(-c4ccc(CNCc5ccccc5)cc4)c3)[nH]c12.O=C(O)C(F)(F)F | 99 | 100 | 33 |
| CCCNCc1ccc(-c2ccc(CN(CCOC)C(=O)CC3CCCC3=O)cc2)nc1.O=C(O)C(F)(F)F (configuration not stated) | 93 | 9 | 5 |
| N#Cc1ccc(CN2CCC(Oc3ccc(NC(=O)c4cccs4)cc3)C2)cc1.O=C(O)C(F)(F)F (configuration not stated) | 82 | 65 | 5 |
| COc1c(C)[nH]c(C)c(-c2ccc(Oc3cccc(C(F)(F)F)c3)cc2)c1=O | 98 | 96 | 40 |
| Cc1cccc2nc(-c3ccc(-c4ccc(CN5CCCC(O)C5)cc4)cc3)[nH]c12.O=C(O)C(F)(F)F (configuration not stated) | 100 | 54 | 41 |
| CC1(C)CCC(=Cc2ccc(Cl)cc2)CC1(O)Cn1ccnc1 (configuration not stated) | 99 | 74 | 0 |
| COc1cc(NC(=O)NC(CCN2CCC3(CCc4ccccc43)CC2)c2ccc(Cl)c(Cl)c2)cc(OC)c1OC (configuration not stated) | 90 | 66 | 66 |
| CC(C)S(=O)(=O)N1CCN(Cc2ccc3c(c2)nc(NC(=O)c2ccsc2)n3C[C@H](O)c2ccccc2)CC1 | 91 | 72 | 56 |
| Cn1cnc2c(Nc3ccncc3)nc(-c3ccc(OC(F)(F)F)cc3)nc21.O=C(O)C(F)(F)F | 100 | 65 | 28 |
| Cc1cccc2nc(-c3ccc(-c4cccc(NC(=O)Nc5ccsc5)c4)cc3)[nH]c12 | 100 | 24 | 24 |
| Cc1noc(C)c1-c1cccc(CNCc2ccc(-c3cccc(-c4nc5cc(F)ccc5[nH]4)c3)cc2)c1.O=C(O)C(F)(F)F | 100 | 84 | 37 |
| CC(C)CN1C(=O)c2ccccc2C(C(=O)Nc2cccc(C#N)c2)C1c1cccs1 (configuration not stated) | 100 | 100 | 11 |
| O=C(/C=C/c1ccc(Cl)c(Cl)c1)NCCCCCN1CCC(NC(=O)c2ccc3ccccc3c2)CC1 | 87 | 20 | 8 |
| COc1ccc(-c2ccc(S(=O)(=O)Nc3cc4c(cc3OC(C)C)CCN(C)CC4)cc2)cc1.Cl | 98 | 2 | 16 |
| Cc1[nH]c2ccccc2c1C(=O)CSc1nn(-c2ccccc2)c(=S)s1 | 100 | 99 | 0 |
| Cc1cccn2c(=O)c3cc(C(=O)NCc4cccnc4)c(=N)n(CCc4ccccc4)c3nc12 | 99 | 38 | 0 |
| O=C(NCC1CCC1)c1cnc(Nc2cccc(Cl)c2)nc1N1CCC1 | 98 | 75 | 21 |

| Compound | Inhibition [1] [%] | Inhibition [2] [%] | Inhibition [3] [%] |
| --- | --- | --- | --- |
| CC(C)(C)c1ccc(CN2CCCCC(NC(=O)c3cc(-c4cccc(Cl)c4)cs3)C2)cc1.O=C(O)C(F)(F)F (configuration not stated) | 96 | 60 | 11 |
| CC(C)CCn1c(Sc2ccc(C#N)c([N+](=O)[O-])c2)nnc1-c1ccc(Cl)cc1 | 90 | 39 | 25 |
| CN1CCC(NCc2cccc(-c3ccc(S(=O)(=O)NCCN4CCCC4)c(F)c3)c2)CC1.O=C(O)C(F)(F)F | 91 | 0 | 14 |
| CN1CCC(C(=O)Nc2ccc(-c3ccc(-c4nc5ccccc5[nH]4)s3)cc2)CC1 | 99 | 22 | 30 |
| CC(C)c1ccc(NC(=O)NC2CCN(CCCCCN(C)C(=O)/C=C/c3ccc(Cl)c(Cl)c3)C2)cc1 (configuration not stated) | 99 | 3 | 28 |
| CC(C)N1CCC(N(Cc2ccc(-c3ccc(C(F)(F)F)cc3)cc2)C(=O)Cn2c(SCc3cccc(F)c3F)nc(=O)c3ccccc32)CC1.O=C(O)C(O)C(O)C(=O)O | 91 | 75 | 74 |
| CNCCNCc1cccc(-c2ccc(-c3nc4ccccc4[nH]3)s2)c1.O=C(O)C(F)(F)F | 99 | 9 | 8 |
| CCCN(CCC)CCOc1ccc(C(O)(C#CC(O)(c2ccc(OCCN(CCC)CCC)cc2)c2cccc(Cl)c2)c2cccc(Cl)c2)cc1 (configuration not stated) | 100 | 98 | 100 |
| Cc1cc(N[C@@H](CC(C)C)C(=O)NCCOc2ccccc2)nc(NCCc2ccccc2)n1.O=C(O)C(F)(F)F | 94 | 29 | 13 |
| O=C(Nc1ccccc1O)c1ccc(Oc2cccc(C(=O)Nc3ccccc3O)c2)cc1 | 97 | 70 | 33 |
| O=C(Nc1ccc(OC2CCN(Cc3ccc(F)cc3)CC2)c(Cl)c1)c1ccco1.O=C(O)C(F)(F)F | 95 | 95 | 2 |
| Cl.N#Cc1ccc(CCNc2nccc(-c3cccc(CN4CCNCC4)c3)n2)cc1 | 83 | 0 | 5 |
| Cn1nccc1C(=O)NCCNCc1cccc(-c2csc(-c3nc4ccccc4[nH]3)c2)c1.O=C(O)C(F)(F)F | 100 | 2 | 30 |
| COc1ccc2nc3cc(Cl)ccc3c(Nc3ccc(O)c(CNC(C)C)c3)c2c1 | 100 | 100 | 5 |
| CC(CO)(CO)NCc1cc2c3ccccc3c(CNC(C)(CO)CO)cc2c2ccccc12.CS(=O)(=O)O | 96 | 98 | 40 |
| COc1cccc(-c2cnc(-c3ccncc3)nc2C2CCN(Cc3ccc(NC(C)=O)cc3)CC2)c1 | 89 | 0 | 17 |
| CC(CN1CCN(C)CC1)C(=O)Nc1cccc(-c2ccc(-c3nc4cc(F)ccc4[nH]3)cc2)c1 (configuration not stated) | 100 | 98 | 10 |
| CN1CCC(Oc2cc(NC(=O)Nc3ccc(-c4ccncc4)c(C(F)(F)F)c3)ccc2Cl)CC1 | 100 | 92 | 30 |
| Cc1ccccc1C1CCN(C2CCC(NC(=O)c3cncc(-c4ccccc4)c3)CC2)CC1 (configuration not stated) | 100 | 92 | 27 |
| CC(=O)c1sc(Cc2nc3ccccc3s2)nc1C | 94 | 88 | 0 |

| Compound | Inhibition [1] [%] | Inhibition [2] [%] | Inhibition [3] [%] |
| --- | --- | --- | --- |
| CCCS(=O)(=O)c1nc(S(=O)(=O)c2ccc(Cl)cc2)c(N2CCCCC2)s1 | 87 | 34 | 3 |
| COc1ccccc1-c1cccc2c(NC(=O)Nc3ccc4nccc(N5CCN(C)CC5)c4c3)ccnc12 | 94 | 34 | 3 |
| C[C@H]1CN(Cc2cccc(-c3cc(CNC(=O)c4cccc(C(=O)c5ccc(Cl)c(Cl)c5)c4)ccc3F)c2)CCN1 | 85 | 42 | 40 |
| Cc1ccc2nc3ccccc3c(NCCN3CCN(C)CC3)c2c1.Cl | 100 | 6 | 19 |
| CC(=O)N(C)c1ccc(C(=O)Nc2cccc(-c3cccc(-c4nc5cccc(C)c5[nH]4)c3)c2)cc1 | 89 | 30 | 11 |
| CN(C)Cc1cccc(-c2ccc(NC(=O)c3ccc4c(=O)n(C5CCCCC5)cnc4c3)cc2)c1 | 96 | 53 | 92 |
| CCOc1cc(C=Cc2nc(O)c3ccccc3n2)cc(Cl)c1O | 83 | 90 | 25 |
| CCCC(C)Nc1nc(C)cc(N[C@@H](CC(C)C)C(=O)NCc2ccc(C)cc2)n1.O=C(O)C(F)(F)F (some centres not stated) | 98 | 51 | 16 |
| CC(Sc1nc(-c2ccccc2)c(-c2ccccc2)o1)C(=O)NC1CC1 (configuration not stated) | 94 | 91 | 13 |
| COc1ccc(Nc2nc(NCc3ccco3)c3ccccc3n2)cc1.Cl | 99 | 76 | 38 |
| O=C(Nc1cccnc1)c1cc(C(=O)Nc2cccnc2)cc([N+](=O)[O-])c1 | 100 | 100 | 0 |
| COc1ccc(N2CCN(CCCCNC(=O)c3ccc(NC(=O)c4ccc(OC(F)(F)F)cc4)cc3)CC2)c(OC)c1 | 100 | 90 | 36 |
| O=C(O)C(F)(F)F.c1ccc(CN2CCC(NCc3ccc(-c4ccc(CNC5CCCC5)cc4)cc3)CC2)cc1 | 100 | 98 | 24 |
| O=C(Nc1cc(C(F)(F)F)cc(C(F)(F)F)c1)c1cc(C(F)(F)F)cc(C(F)(F)F)c1 | 100 | 86 | 21 |
| O=C(Nc1ccc(C(F)(F)F)cc1)c1ccc(S(=O)(=O)NCC2CCCN(CC3CCCCC3)C2)cc1.O=C(O)C(F)(F)F (configuration not stated) | 93 | 0 | 44 |
| CN(CCCN(C)c1cc(NC(=O)c2cccc(F)c2)ccn1)Cc1cccc(O)c1.O=C(O)C(F)(F)F | 92 | 4 | 0 |
| O=C(NCc1cccc(F)c1)Nc1ccc(-c2ccc(-c3nc4cc(C(F)(F)F)ccc4[nH]3)cc2)cc1 | 100 | 24 | 46 |
| CC(=O)COc1c(C2CCN(CCCCNC(=O)c3ccc(-c4ccc(C(F)(F)F)cc4)cc3)CC2)ccc2c1CCCC2 | 99 | 53 | 100 |
| Cc1c(CNCCCNc2nc3ccncc3[nH]2)sc(Br)c1Br.Cl | 87 | 1 | 0 |
